Laboratory results published in PubChem BioAssay AID1159580 (chemical genetic matrix, 2015).
The campaign covered roughly 5,500 compounds. About 2,000 (36%) were called active. Inconclusive results (about 18%) are left out. The list shows a part of the results. Unmarked numbers belong to inactive results. No stated cut-off is given here; in the data, active means normalized growth mostly below about 0.91 (no sharp cut-off); inconclusive means no clear call, values can overlap the other calls; inactive means mostly above about 0.92.

Assay: chemical genetic growth profiling, strain panel (AID 1159580);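 further: tested at 20 µM; growth read once vehicle control cultures reached saturation at 30 °C; 1 = growth at the plate median or of vehicle wells; lower values mean less growth of the strain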
Details: growth OD

Compound: CC(=O)N(O)CCCCCNC(=O)CCC(=O)N(O)CCCCCNC(=O)CCC(=O)N(O)CCCCCN
- normalized growth (S. cerevisiae deletion strains, locus YJR066W, strain TOR1, active compounds read low): 0.95
- normalized growth (S. cerevisiae deletion strains, locus YJR075W, strain HOC1, active compounds read low): 1.01
- normalized growth (S. cerevisiae deletion strains, locus YKL009W, strain mrt4, active compounds read low): 1.01
- normalized growth (S. cerevisiae deletion strains, locus YKL068W, active compounds read low): 1.05
- normalized growth (S. cerevisiae deletion strains, locus YKL085W, strain MDH1 (second series), active compounds read low): 1.02
- normalized growth (S. cerevisiae deletion strains, locus YKL085W, strain MDH1, active compounds read low): 1.02
- normalized growth (S. cerevisiae deletion strains, locus YKL160W, strain elf1, active compounds read low): 0.998
- normalized growth (S. cerevisiae deletion strains, locus YKL190W, strain CNB1, active compounds read low): 1.01
- normalized growth (S. cerevisiae deletion strains, locus YKR001C, strain vps1, active compounds read low): 0.966
- normalized growth (S. cerevisiae deletion strains, locus YKR026C, strain gcn3, active compounds read low): 1.03
- normalized growth (S. cerevisiae deletion strains, locus YKR091W, strain srl3, active compounds read low): 1.01
- normalized growth (S. cerevisiae deletion strains, locus YLL001W, strain dnm1, active compounds read low): 0.991
- normalized growth (S. cerevisiae deletion strains, locus YLL026W, active compounds read low): 0.997
- normalized growth (S. cerevisiae deletion strains, locus YLL041C, strain sdh2, active compounds read low): 1
- normalized growth (S. cerevisiae deletion strains, locus YLR027C, strain aat2, active compounds read low): 1
- normalized growth (S. cerevisiae deletion strains, locus YLR039C, strain RIC1, active compounds read low): 0.997
- normalized growth (S. cerevisiae deletion strains, locus YLR058C, strain SHM2, active compounds read low): 1.01
- normalized growth (S. cerevisiae deletion strains, locus YLR102C, strain apc9, active compounds read low): 1.03
- normalized growth (S. cerevisiae deletion strains, locus YLR113W, strain HOG1, active compounds read low): 1.14
- normalized growth (S. cerevisiae deletion strains, locus YLR221C, strain rsa3, active compounds read low): 1.04
- normalized growth (S. cerevisiae deletion strains, locus YLR258W, strain gsy2, active compounds read low): 1.02
- normalized growth (S. cerevisiae deletion strains, locus YLR262C, strain YPT6 (second series), active compounds read low): 0.995
- normalized growth (S. cerevisiae deletion strains, locus YLR262C, strain YPT6, active compounds read low): 1.08
- normalized growth (S. cerevisiae deletion strains, locus YLR268W, strain sec22, active compounds read low): 0.981
- normalized growth (S. cerevisiae deletion strains, locus YLR320W, strain mms22, active compounds read low): 1.07
- normalized growth (S. cerevisiae deletion strains, locus YLR330W, strain CHS5, active compounds read low): 1.01
- normalized growth (S. cerevisiae deletion strains, locus YLR342W, strain FKS1 (second series), active compounds read low): 0.854
- normalized growth (S. cerevisiae deletion strains, locus YLR342W, strain FKS1, active compounds read low): 0.958
- normalized growth (S. cerevisiae deletion strains, locus YLR357W, strain rsc2, active compounds read low): 0.882
- normalized growth (S. cerevisiae deletion strains, locus YLR370C, strain arc18, active compounds read low): 1
- normalized growth (S. cerevisiae deletion strains, locus YLR371W, strain rom2, active compounds read low): 1.02
- normalized growth (S. cerevisiae deletion strains, locus YLR384C, strain iki3, active compounds read low): 0.991
- normalized growth (S. cerevisiae deletion strains, locus YLR418C, strain cdc73, active compounds read low): 0.864
- normalized growth (S. cerevisiae deletion strains, locus YML016C, strain PPZ1, active compounds read low): 1.01
- normalized growth (S. cerevisiae deletion strains, locus YML032C, strain rad52, active compounds read low): 1.06
- normalized growth (S. cerevisiae deletion strains, locus YML120C, strain ndi1, active compounds read low): 0.993
- normalized growth (S. cerevisiae deletion strains, locus YML124C, strain tub3, active compounds read low): 1.03
- normalized growth (S. cerevisiae deletion strains, locus YMR058W, strain fet3, active compounds read low): 1.02
- normalized growth (S. cerevisiae deletion strains, locus YMR078C, strain ctf18, active compounds read low): 1.04
- normalized growth (S. cerevisiae deletion strains, locus YMR125W, strain sto1, active compounds read low): 1.06
- normalized growth (S. cerevisiae deletion strains, locus YMR129W, active compounds read low): 1.01
- normalized growth (S. cerevisiae deletion strains, locus YMR205C, strain PFK2, active compounds read low): 1.03
- normalized growth (S. cerevisiae deletion strains, locus YMR223W, strain ubp8, active compounds read low): 0.998
- normalized growth (S. cerevisiae deletion strains, locus YMR231W, strain pep5, active compounds read low): 0.983
- normalized growth (S. cerevisiae deletion strains, locus YMR307W, strain GAS1, active compounds read low): 0.809
- normalized growth (S. cerevisiae deletion strains, locus YNL067W, strain RPL9B, active compounds read low): 0.999
- normalized growth (S. cerevisiae deletion strains, locus YNL071W, strain lat1, active compounds read low): 1.04
- normalized growth (S. cerevisiae deletion strains, locus YNL128W, strain TEP1, active compounds read low): 1.01
- normalized growth (S. cerevisiae deletion strains, locus YNL153C, strain GIM3, active compounds read low): 0.99
- normalized growth (S. cerevisiae deletion strains, locus YNL183C, strain NPR1, active compounds read low): 0.995
- normalized growth (S. cerevisiae deletion strains, locus YNL209W, strain ssb2, active compounds read low): 0.917 (active)
- normalized growth (S. cerevisiae deletion strains, locus YNL233W, strain BNI4, active compounds read low): 0.987
- normalized growth (S. cerevisiae deletion strains, locus YNL248C, strain rpa49, active compounds read low): 1.08
- normalized growth (S. cerevisiae deletion strains, locus YNL250W, strain rad50, active compounds read low): 1.08
- normalized growth (S. cerevisiae deletion strains, locus YNL271C, strain bni1, active compounds read low): 0.978
- normalized growth (S. cerevisiae deletion strains, locus YNL298W, strain CLA4, active compounds read low): 1
- normalized growth (S. cerevisiae deletion strains, locus YNL307C, strain MCK1, active compounds read low): 1.03
- normalized growth (S. cerevisiae deletion strains, locus YNL322C, strain KRE1 (second series), active compounds read low): 1.01
- normalized growth (S. cerevisiae deletion strains, locus YNR049C, strain mso1, active compounds read low): 1.01
- normalized growth (S. cerevisiae deletion strains, locus YNR052C, strain pop2, active compounds read low): 1.01
- normalized growth (S. cerevisiae deletion strains, locus YOL012C, strain htz1): 1.51
- normalized growth (S. cerevisiae deletion strains, locus YOL147C, strain pex11, active compounds read low): 1.02
- normalized growth (S. cerevisiae deletion strains, locus YOR001W, strain rrp6, active compounds read low): 0.96
- normalized growth (S. cerevisiae deletion strains, locus YOR061W, strain CKA2, active compounds read low): 0.996
- normalized growth (S. cerevisiae deletion strains, locus YOR069W, strain VPS5, active compounds read low): 1.01
- normalized growth (S. cerevisiae deletion strains, locus YOR070C, strain gyp1, active compounds read low): 1.01
- normalized growth (S. cerevisiae deletion strains, locus YOR080W, strain dia2, active compounds read low): 0.996
- normalized growth (S. cerevisiae deletion strains, locus YOR083W, strain WHI5, active compounds read low): 0.958
- normalized growth (S. cerevisiae deletion strains, locus YOR106W, strain vam3, active compounds read low): 0.844 (active)
- normalized growth (S. cerevisiae deletion strains, locus YOR136W, strain idh2, active compounds read low): 1.03
- normalized growth (S. cerevisiae deletion strains, locus YOR144C, strain elg1, active compounds read low): 1.02
- normalized growth (S. cerevisiae deletion strains, locus YOR184W, strain ser1, active compounds read low): 0.999
- normalized growth (S. cerevisiae deletion strains, locus YOR231W, strain MKK1, active compounds read low): 1.04
- normalized growth (S. cerevisiae deletion strains, locus YOR265W, strain rbl2, active compounds read low): 1
- normalized growth (S. cerevisiae deletion strains, locus YOR270C, strain vph1, active compounds read low): 0.964
- normalized growth (S. cerevisiae deletion strains, locus YOR290C, strain snf2, active compounds read low): 1.02
- normalized growth (S. cerevisiae deletion strains, locus YOR316C, strain cot1, active compounds read low): 1.04
- normalized growth (S. cerevisiae deletion strains, locus YPL051W, strain arl3, active compounds read low): 1.07
- normalized growth (S. cerevisiae deletion strains, locus YPL078C, strain atp4, active compounds read low): 0.985
- normalized growth (S. cerevisiae deletion strains, locus YPL106C, strain sse1, active compounds read low): 0.953
- normalized growth (S. cerevisiae deletion strains, locus YPL240C, strain hsp82, active compounds read low): 1.01
- normalized growth (S. cerevisiae deletion strains, locus YPL256C, strain CLN2, active compounds read low): 1.09
- normalized growth (S. cerevisiae deletion strains, locus YPR119W, strain clb2, active compounds read low): 1.04
- normalized growth (S. cerevisiae deletion strains, locus YPR141C, strain kar3, active compounds read low): 1.05
- normalized growth (S. cerevisiae deletion strains, locus YPR163C, strain tif3, active compounds read low): 1.03
- normalized growth (S. cerevisiae deletion strains, locus YPR167C, strain met16, active compounds read low): 1.04
- normalized growth (S. cerevisiae deletion strains, strain wtn01, active compounds read low): 0.998
- normalized growth (S. cerevisiae strains, strain wild type, active compounds read low): 1.01
